Compound activity as filed in PubChem.
eIF4H inh: human eIF4H binding inhibitors, primary screen, translation initiation inhibitor project, biochemical, uHTS, fluorescence polarization; Eukaryotic translation initiation factor 4H (Homo sapiens), Q15056; eIF4H fluorescence polarization binding assay; inhibition, % at 35 µM; 290,000 compounds, 0.94% hits; AID 2012, 2009;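 note: calls also rest on retests at 20 µM and on dose response follow-up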
PABP1 MLLE inh: inhibitors of PABP1 MLLE–PAM2 peptide binding, primary screen, biochemical, fluorescence polarization, FITC-PAM2, GST-MLLE | Polyadenylate-binding protein 1 (Homo sapiens), P11940 | inhibition, % at 20 µM | 360,000 compounds, 0.36% hits; in the data active = inhibition above about 35%, passing the limit was not always enough
PHOSPHO1 inh: PubChem AID 1565 | recombinant PHOSPHO1, absorbance phosphatase assay | inhibition, % at 13.3 µM | 290,000 compounds, 1.1% hits; in the data active = inhibition above about 60%
Target sequence (Q8TCT1 whole entry, looked up): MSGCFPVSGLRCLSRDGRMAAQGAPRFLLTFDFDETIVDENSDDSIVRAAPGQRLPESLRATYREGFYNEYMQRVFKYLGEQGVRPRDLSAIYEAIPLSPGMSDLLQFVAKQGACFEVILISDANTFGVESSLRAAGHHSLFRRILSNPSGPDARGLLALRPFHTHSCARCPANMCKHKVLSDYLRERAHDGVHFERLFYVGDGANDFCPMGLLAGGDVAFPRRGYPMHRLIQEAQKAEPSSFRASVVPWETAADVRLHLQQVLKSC
Efa HMGR inh: inhibitors of E. faecalis class II HMGR, primary screen, biochemical, Enterococcus faecalis; HMG-CoA reductase (Enterococcus faecalis, mvaE); purified E. faecalis HMGR, NADPH absorbance 340 nm kinetic; inhibition, % at 10 µM; 190,000 compounds, 0.41% hits; AID 1066, 2008;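 active = inhibition above a set limit, the median over all tested compounds plus 3 SD, cut at about 9.5% in these data; inconclusive = no clear call, values can overlap the other calls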;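 note: enzyme runs in reverse so mevalonate oxidation gives rising NADPH absorbance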
PABP FP inh: PABP poly(A) RNA binding inhibitors, primary screen, biochemical, fluorescence polarization, uHTS; Polyadenylate-binding protein 1 (Homo sapiens), P11940; calls only at 35 µM; 290,000 compounds, 1% hits; AID 2014, 2009;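 note: calls also rest on retests at 20 µM and on dose response follow-up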
Large screens that a line does not name were inactive. In the library only some 2.4% were active in any assay of this set; here they are far more common. Unless noted, the rule behind the calls is not given here.

Clc1ccc(-c2ncc3ccccn23)cc1	none
Cc1cc(C(=O)Nc2sc(C)c(C)c2C#N)no1	none
C[C@H](CO)N1C[C@H](C)[C@@H](CN(C)S(=O)(=O)c2ccc(F)cc2)Oc2c(NS(=O)(=O)c3ccc(F)cc3)cccc2C1=O	none (no result: eIF4H inh, PHOSPHO1 inh, Efa HMGR inh, PABP FP inh)
CC(=O)c1ccccc1OC(=O)CCN1C(=O)c2ccccc2C1=O	Efa HMGR inh 13
C=C(C)C(=O)Nc1cccc(C2=NOC3(C2)C[C@@H](C(N)=O)N(C(=O)C2(C)CC2)C3)c1 (stereo not given in full)	eIF4H inh 100, PABP FP inh active (no result: Efa HMGR inh)
COCCNC(=O)C(c1ccncc1)N(Cc1ccccc1)C(=O)Cn1nnc2ccccc21 (stereo not given)	none
COC(=O)[C@@H](NC(=O)Nc1ccc(C(C)=O)cc1)C(C)C	eIF4H inh 57
COC(=O)C1CC(=O)N(c2ccc(OCc3ccccc3Cl)cc2)C1 (stereo not given)	eIF4H inh 103, PABP FP inh active (no result: Efa HMGR inh)
CCc1nnc(NC(=O)CN2C(=O)c3ccccc3C2=O)s1	PHOSPHO1 inh 74
CCC1(C)Cc2c(sc3[nH]c(=O)[nH]c(=O)c23)CS1 (stereo not given)	eIF4H inh 66, PABP FP inh active
OC1C2COC(O2)C2OC(c3ccccc3)OC12 (stereo not given)	none (no result: eIF4H inh, PHOSPHO1 inh, Efa HMGR inh, PABP FP inh)
Cc1ccc(OCC(=O)Nc2cc(S(=O)(=O)N3CCOCC3)ccc2Cl)c([N+](=O)[O-])n1	none (no result: Efa HMGR inh)
Cc1ccc(C(=O)NCCc2ccc(F)cc2)s1	none
O=C(NCCCc1ccccc1)c1cc(COc2ccc(F)cc2Cl)on1	none (no result: Efa HMGR inh)
O=C(NC(=S)Nc1ccc(S(=O)(=O)Nc2nccs2)cc1)c1ccccc1	PABP1 MLLE inh 39
COc1ccc(NC2CCCN(C(=O)c3cccc(C)n3)C2)cc1OC (stereo not given)	none (no result: Efa HMGR inh)
CC(=O)c1ccc(OCC(=O)Nc2nnc(C3CC3)s2)cc1	none (no result: eIF4H inh, PHOSPHO1 inh, Efa HMGR inh, PABP FP inh)
Cc1nnsc1C(=O)Nc1ccc(S(=O)(=O)N2CCCC(C)C2)cc1 (stereo not given)	none (no result: Efa HMGR inh)
Cc1ccc(C)c(NC(=O)CSc2sc3c(O)cc(=O)[nH]c3c2C#N)c1	none (no result: Efa HMGR inh)
O=c1c2cccc3c(N4CCOCC4)ccc(c32)c2nc3ccccc3n12	PABP FP inh active (no result: PABP1 MLLE inh, Efa HMGR inh)
Cc1ccc(-n2c(N)c(C(=O)N3CCN(C)CC3)sc2=S)cc1	none
O=c1[nH]c(=S)[nH]cc1Oc1ccc(Cl)cc1Cl	PABP1 MLLE inh 46 (no result: Efa HMGR inh)
COc1cc(/C=C2\C(=N)N3N=C(S(C)(=O)=O)SC3=NC2=O)ccc1OCCOc1ccccc1C	eIF4H inh 88, PABP FP inh active (no result: Efa HMGR inh)
Cc1ccn2c(NC3CCCC3)c(-c3cccs3)nc2c1	eIF4H inh 53, PABP FP inh active
Cc1c(-c2csc(N)n2)cnn1C	none
COc1cc2cc3c(N)c(C(=O)Nc4sc(C)c(C)c4C#N)sc3nc2cc1OC	eIF4H inh 89, PABP FP inh active
S=C(CN1CCCC1=S)N1CCOCC1	none (no result: eIF4H inh, PHOSPHO1 inh, Efa HMGR inh, PABP FP inh)
CC(=O)N1CC2(C)CN(C(C)=O)CC(C)(C1)C2	Efa HMGR inh 22
Cc1ccc(CN2CCN(C(=O)C3CCCO3)CC2)cc1 (stereo not given)	none
Cc1nn(-c2ccccc2)c2nc(-c3ccco3)cc(C(=O)O)c12	eIF4H inh 88.2, PABP FP inh active
Cc1cc(C)cc(N(C(C)C(=O)NCCC2=CCCCC2)S(C)(=O)=O)c1 (stereo not given)	none
CC(C)Oc1ccc2ccccc2c1CNC[C@H]1O[C@@H](n2cnc(C(N)=O)n2)[C@H](O)[C@@H]1O	none (no result: eIF4H inh, PHOSPHO1 inh, Efa HMGR inh, PABP FP inh)
S=C1NCN(Cc2cccnc2)CN1c1cccc2ccccc12	none (no result: Efa HMGR inh)
O=C1C=CC(=O)c2c(O)c(N3CCN(CCO)CC3)c(Cl)c(O)c21	PABP1 MLLE inh 91.3 (no result: eIF4H inh, PHOSPHO1 inh, Efa HMGR inh, PABP FP inh)
COCc1ccccc1C1=CC(=O)C[C@H](c2ccc(OC)cc2)C1	none (no result: eIF4H inh, PHOSPHO1 inh, Efa HMGR inh, PABP FP inh)
COC(=O)c1c(NC(=O)c2ccc(C)o2)sc2c1CCCCC2	PABP1 MLLE inh 37
CCOC(=O)C1CCN(C(=O)COC(=O)CSc2ccc([N+](=O)[O-])cc2)CC1	PABP1 MLLE inh 42 (no result: eIF4H inh, PHOSPHO1 inh, Efa HMGR inh, PABP FP inh)
Nc1c(C(=O)c2ccc(Cl)cc2)oc2ccccc12	eIF4H inh active, PABP FP inh active
Cc1cc(C)c(NC(=O)COC(=O)c2cccc3c2C(=O)c2ccccc2C3=O)c(C)c1	none
Cc1cccn2c(=O)c3cc(C(=O)NCc4cccnc4)c(=N)n(CC4CCCO4)c3nc12 (stereo not given)	none (no result: Efa HMGR inh)
COC(=O)C1CCN(C(=O)CN2C(=O)NC(CC(C)C)C2=O)CC1 (stereo not given)	none (no result: eIF4H inh, PHOSPHO1 inh, Efa HMGR inh, PABP FP inh)
COc1ccc(C2=NC(=O)/C(=C\c3cc(OC)c(OC)c(OC)c3)O2)cc1	PABP1 MLLE inh 61
CCOC(=O)c1sc(NC(=O)CSc2n[nH]c(-c3ccccc3)n2)c(C#N)c1C	PHOSPHO1 inh 76.6
CCCN(CC(=O)Nc1ccccc1C)C(=O)COC(=O)CSc1ccc([N+](=O)[O-])cc1	PABP1 MLLE inh 40 (no result: eIF4H inh, PHOSPHO1 inh, Efa HMGR inh, PABP FP inh)
Brc1ccc(-c2csc(NNC3=NCCCCC3)n2)cc1	PHOSPHO1 inh 88
Cc1ccc(C(=O)N2CCN(c3ccccn3)CC2)cc1[N+](=O)[O-]	Efa HMGR inh 10
CCCC(=Nc1ccccc1)C1=C(O)C(C(=O)OC)C(C)(C)CC1=O (stereo not given)	none
O=[N+]([O-])c1cc2ccccc2c(O)c1O	PABP1 MLLE inh 40.9 (no result: eIF4H inh, PHOSPHO1 inh, Efa HMGR inh, PABP FP inh)
Cc1cc(C)n2nc(SCc3cc(=O)oc4ccc5ccccc5c34)nc2n1	PABP1 MLLE inh 40
CCn1c(COc2ccccc2)nnc1SCC(=O)CC(=O)Nc1ccccc1OC	PHOSPHO1 inh 92
CC(=O)c1ccc(N2CCN(C(=O)Cc3n[nH]c(=O)c4ccccc34)CC2)cc1	Efa HMGR inh 13.5
CCCCCCCCNC(=O)c1cccnc1SCC(=O)Nc1ccc(OC)cc1OC	eIF4H inh 64, PABP FP inh active
Cc1cc(C)c(Nc2cc(S(=O)(=O)O)c(N)c3c2C(=O)c2ccccc2C3=O)c(C)c1	PABP FP inh active
CN(CC(=O)NC(=O)NCc1ccco1)Cc1nc2ccccc2c(=O)[nH]1	eIF4H inh 69.2, PABP FP inh active
COc1cc2cc3c(N)c(C(=O)NCc4ccco4)sc3nc2cc1OC	eIF4H inh 82, PHOSPHO1 inh 72, PABP FP inh active
O=C(c1ncn[nH]1)N1CCN(c2nc(-c3ccccc3)cs2)CC1	PHOSPHO1 inh 99
Cc1nc(C(C)NC(=O)c2ccc(OC3CCN(Cc4ccccn4)CC3)cc2)c(C)s1 (stereo not given)	PHOSPHO1 inh 81 (no result: eIF4H inh, Efa HMGR inh, PABP FP inh)
CCOc1ccc(CCNC(=O)CS(=O)(=O)Cc2nc(-c3ccc(OC)cc3)oc2C)cc1	PHOSPHO1 inh 64 (no result: Efa HMGR inh)
O=C(CC1Sc2ncnn2C1=O)Nc1ccc(Cl)cc1 (stereo not given)	none (no result: PABP1 MLLE inh)
Nc1nnc2cc(F)ccc2n1	none (no result: eIF4H inh, PHOSPHO1 inh, Efa HMGR inh, PABP FP inh)
COc1ccc(CN(CC(=O)NCc2ccccc2)C(=O)c2csnn2)cc1	none
